This passage reports z-score results from PubChem BioAssay AID488969 (Vanderbilt High Throughput Screening Facility, 2010).

In all, about 110,000 compounds were measured (“z-score”: median about -0.1, highest 2% from about 2 on). Many of the other results were omitted from the sample, so the highest values are more common in it than they were. Active and inactive are the calls of the source.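 Rule for the calls: active = z-score in the third read window above 3 or below -3; inactive = the rest.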

Chain of Metabotropic glutamate receptor 8 (Rattus norvegicus) (P70579 whole entry, looked up): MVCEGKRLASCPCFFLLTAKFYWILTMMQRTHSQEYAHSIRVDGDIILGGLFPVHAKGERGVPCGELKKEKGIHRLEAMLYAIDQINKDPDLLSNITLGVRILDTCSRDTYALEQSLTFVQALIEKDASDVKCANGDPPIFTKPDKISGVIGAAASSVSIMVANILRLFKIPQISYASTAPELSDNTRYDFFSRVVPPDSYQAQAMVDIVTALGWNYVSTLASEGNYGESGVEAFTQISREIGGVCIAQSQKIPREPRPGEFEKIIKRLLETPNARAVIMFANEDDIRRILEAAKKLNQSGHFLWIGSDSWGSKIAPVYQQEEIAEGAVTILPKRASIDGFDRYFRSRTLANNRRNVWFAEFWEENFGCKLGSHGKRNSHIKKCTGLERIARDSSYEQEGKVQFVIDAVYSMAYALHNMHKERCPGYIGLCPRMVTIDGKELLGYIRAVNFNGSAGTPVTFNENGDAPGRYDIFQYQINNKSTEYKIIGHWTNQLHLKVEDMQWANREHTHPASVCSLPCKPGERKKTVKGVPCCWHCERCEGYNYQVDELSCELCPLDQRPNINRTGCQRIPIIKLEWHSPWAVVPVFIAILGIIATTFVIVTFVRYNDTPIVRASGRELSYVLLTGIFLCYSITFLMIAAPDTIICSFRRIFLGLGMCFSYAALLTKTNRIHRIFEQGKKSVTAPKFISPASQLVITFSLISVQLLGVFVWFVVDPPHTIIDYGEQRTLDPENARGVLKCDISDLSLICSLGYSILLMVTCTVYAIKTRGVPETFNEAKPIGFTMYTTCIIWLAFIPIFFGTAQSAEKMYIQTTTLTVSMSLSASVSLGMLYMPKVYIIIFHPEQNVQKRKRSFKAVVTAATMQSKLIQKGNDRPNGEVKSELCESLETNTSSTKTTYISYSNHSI

The test has as its target Metabotropic glutamate receptor 8 (Rattus norvegicus) (UniProt P70579). Briefly: rat mGluR8 modulators via GIRK flux, primary screen, cell-based, thallium flux, HTS (AID 488969). Particulars: HEK293 rat mGluR8, GIRK (G protein-gated inwardly rectifying potassium channel) thallium flux, FluoZin2; at 10 µM; stronger effect = higher value; submaximal glutamate (EC20) added with thallium.
For the compound `Cc1cc(C(F)F)n2nc(C(=O)Nc3ccc(S(=O)(=O)N4CCCC4)cc3)nc2n1`, the z-score is -0.187.

Turning to `CCCCn1c(N)c(C(=S)NC(=O)CC(C)(C)C)c(=O)n(C)c1=O`, the z-score is 9.54 (active).

`Cn1c(=O)cc(SCC(=O)NCC2CCCO2)c2ccc(Cl)cc21` (configuration not stated) showed a z-score of 0.0952.

`O=C(NNC(=S)NC(=O)c1ccccc1[N+](=O)[O-])c1ccccc1Cl` showed a z-score of -0.333.

For `CC(=O)c1c(C)[nH]c(C(=O)CSc2ncnc3sc(-c4ccccc4)cc23)c1C`, the z-score was 5.38 (active).

With `CCN(CC)c1ccc(/C=N/NC(=S)NCc2ccco2)cc1`, the z-score is 0.137.

Consider `CCOC(=O)Nc1nnc(-c2ccc(OC)cc2)s1`, for which the z-score was 0.0823.

Compound `O=C(NCCCN1CCCCCC1)c1ccc2c(c1)NC(=O)C(N1CCOCC1)S2` (configuration not stated) displayed a z-score of 0.756.

`COc1ccccc1N(CC(=O)NCc1cccnc1)S(C)(=O)=O` yielded a z-score of 0.0794.

`CCNC(=O)NC(=O)C(C)Sc1nc2cc(C(=O)OC)ccc2c(=O)n1-c1ccccc1` (configuration not stated) had a z-score of 0.204.

`CC(C)(C)C(=O)NC(=S)N1CCOCC1` displayed a z-score of -0.0566.

For the compound `COc1ccc2c(c1OC)C(=O)N1N=C(c3ccc(Br)cc3)CC21` (configuration not stated), the z-score is -1.04.

Consider `Cc1cc(NC(=O)c2cnccn2)no1`, for which the z-score stood at -0.0463.

In turn, `CCc1ccc(NC(=O)CSc2nc3ccccc3c(=O)n2CCCC(=O)N2CCCC2)cc1` registered a z-score of -0.305.

As for `Cn1c(SCc2cccc3ccccc23)nnc1-c1ccco1`, the z-score was 2.15.

The compound `Cc1ccc(N2CC(C(=O)Nc3ccncc3)CC2=O)cc1` (configuration not stated) returned a z-score of -0.196.

Compound `O=C(Nc1ccccc1)c1cccc(N2C(=O)CCC2=O)c1` registered a z-score of -0.0312.

`CCOC(=O)C1CCCN(C(=O)c2cc(-c3ccc(C)cc3)on2)C1` (configuration not stated) had a z-score of -0.235.

As for `Cc1csc(=NC(=O)c2ccccc2)n1Cc1ccco1`, the z-score came to -0.784.

As to `CC(C)CC(NS(=O)(=O)c1ccc2c(c1)oc(=O)n2C)C(=O)NC1CCCc2ccccc21` (configuration not stated), the z-score was 5.09 (active).

`COc1ccc(N(C(=O)Cc2cccs2)C(C(=O)NC2CCCCC2)c2cccn2C)cc1` (configuration not stated) displayed a z-score of -0.0427.

`CC(C)c1nnc(NC(=O)CCC(=O)NCc2ccc3c(c2)OCO3)s1` showed a z-score of 0.746.

The compound `COC(=O)CSc1nc(NC#N)nc(NC(C)C)n1` yielded a z-score of -0.00648.

`CCn1c(O)c(N=NC(=O)CNC(=O)c2ccco2)c2ccccc21`: the z-score was -0.152.

Take `CC(C)c1ccccc1NC(=S)NN(Cc1ccccc1)c1ccccc1`: the z-score was -0.164.

Compound `Clc1ccc(Cc2ccc(Cl)nn2)c(Cl)c1` gave a z-score of -0.119.

On to `Cc1ccnc(NC(=O)c2cccs2)c1`, for which the z-score was -0.306.

In turn, `CCOc1ccc(C(C)=O)cc1N1C(=O)C2C3C=CC(C3)C2C1=O` (configuration not stated) came in with a z-score of -0.533.

In the case of `CSc1nc(-c2ccccc2)[nH]c(=S)c1C(C)=O`, the z-score is 7.43 (active).

Consider `COc1ccc(-c2csc(-c3cc4ccccc4oc3=N)n2)cc1`, for which the z-score is -0.00953.

As for `CCOC(=O)c1c(NC2=NS(=O)(=O)c3ccccc32)sc2c1CCC(C)C2` (configuration not stated), the z-score was 0.00913.

In turn, `COc1cccc(-c2noc(C3CCCN(S(=O)(=O)c4cccc(Cl)c4C)C3)n2)c1` (configuration not stated) yielded a z-score of 0.354.

In turn, `Cn1c(O)c(N=NC(=O)CNC(=O)c2ccco2)c2ccccc21` yielded a z-score of -0.2.

As to `CCn1c(SCc2ccccc2Cl)nc2ccccc21`, the z-score is 0.866.

`Cc1nnc(SCC(=O)N2c3ccccc3C(C)(c3ccc(Cl)cc3)CC2(C)C)s1` (configuration not stated) gave a z-score of 0.227.

`O=C(N1CCOCC1)N1CCN(C(=O)N(c2ccccc2)c2ccccc2)CC1` displayed a z-score of -0.217.

`Cc1ccc(NC(=O)c2ccc(CSc3nnnn3C)cc2)cc1` yielded a z-score of -0.174.

For `CNc1nc2ccccc2n1/N=C/c1cccc(OC)c1OC`, the z-score was determined as -1.51.

On to `COc1cc(OC)c(C2C(C(=O)N3CCOCC3)=C(C)NC3=C2C(=O)CC(C)(C)C3)cc1OC` (configuration not stated), for which the z-score is -0.103.

The compound `CS(=O)(=O)c1ccc2nc(NC(=O)Nc3ccc(Cl)cc3)sc2c1` had a z-score of 0.161.

In turn, `COC(=O)c1[nH]c2ccc(F)cc2c1NC(=O)CCN1CCN(Cc2ccc3c(c2)OCO3)CC1` showed a z-score of -0.752.

In turn, `COc1ccc(CNC(=O)CCCOc2cc(=O)n(C)c3ccccc23)cc1` gave a z-score of 0.0421.

In turn, `CC(C)CCn1c(Oc2ccccc2Cl)nc2c1c(=O)n(C)c(=O)n2C` had a z-score of -0.1.

`Cc1cccc(NC(=O)CN(C)S(=O)(=O)c2cnc[nH]2)c1` displayed a z-score of 1.6.

Take `C=CCNC(=O)NC(=O)COC(=O)CCCSc1nc2ccccc2[nH]1`: the z-score worked out at -0.828.

On to `O=C(NNC(=S)Nc1ccccc1)C1CC1`, for which the z-score is -0.336.

In turn, `CCOc1nc(Nc2ccc(OC)cc2)nc(OCC)n1` returned a z-score of -1.62.

With `CCC1(C)CC(c2nc(-c3ccc(OC)cc3)cs2)CCS1` (configuration not stated), the z-score turned out to be -0.645.

Turning to `Cc1cc(NC(=O)CCC(=O)NNC(=O)c2ccc(C(C)(C)C)cc2)no1`, the z-score is -0.141.

`CCOc1ccc(C(=O)Nc2nc(C)cc(C)n2)cc1[N+](=O)[O-]`: the z-score was determined as -0.36.

Turning to `CC1(C)Cc2nc3sc4c(SCC(=O)NCc5ccco5)ncnc4c3cc2CO1`, the z-score came to -0.999.

`O=C(NN=C1C2CC3CC(C2)CC1C3)c1cc(Cl)ccc1O` returned a z-score of 0.0729.

On to `COc1ccccc1NC(=O)c1cc(C(=O)Nc2ccccc2OC)cc(N2C(=O)CCC2=O)c1`, for which the z-score was 4.66 (active).

`O=c1cc(CSc2nnc(-c3ccccc3)o2)c2ccccc2[nH]1` yielded a z-score of 0.487.

The compound `COC(=O)COc1ccc(S(=O)(=O)N2CCc3ccccc3C2)cc1` returned a z-score of -0.687.

Compound `COc1cc(OC)cc(C(=O)NC(=S)Nc2ccc3c4c(cccc24)CC3)c1` had a z-score of 0.967.

Compound `CCOc1ccc(C2NC(=O)c3n[nH]c(C)c32)cc1` (configuration not stated) registered a z-score of 0.931.

In turn, `O=C(OCCN1C(=O)c2cccc3c(N4CCOCC4)ccc(c23)C1=O)c1ccc(Cl)cc1` came in with a z-score of -0.758.

With `Cc1[nH]n(-c2ccccc2)c(=O)c1/C=N\NC(=O)C1COc2ccccc2O1` (configuration not stated), the z-score was -0.0839.

Consider `Cc1sc2ncnc(SCC(=O)N3CCCC3=O)c2c1C`, for which the z-score stood at 2.71.

For `CC(=O)Nc1ccc(Oc2ncccn2)cc1`, the z-score is 7.84 (active).

In turn, `OC(CNC1CCCC1)COc1c(F)cc(Br)cc1F` (configuration not stated) gave a z-score of 0.142.

The compound `Cc1ccccc1N1C(=O)C(Oc2ccc(Cl)cc2)C1CNC(C)(C)C` (configuration not stated) had a z-score of 0.46.

The compound `COc1ccc(Sc2cc(C(F)(F)F)nc(-c3ccccn3)n2)cc1` returned a z-score of -0.417.

`Cc1ccc(SCCCn2cncn2)cc1` showed a z-score of -0.0811.

For the compound `COc1cccc(OC)c1OCCCCCc1c(C)n[nH]c1C`, the z-score came to -0.231.

Consider `Cc1nc2ccccc2cc1C(=O)N/N=C/c1cccs1`, for which the z-score is -0.0999.

In turn, `Cc1ccc(NC(=O)c2cc(-c3ccccc3)nn2-c2ccccc2)cc1` came in with a z-score of 1.28.

`Cc1cccc(N2C(=O)CC(Sc3nc(-c4ccccc4)c4cc(Cl)ccc4n3)C2=O)c1` (configuration not stated) showed a z-score of -0.887.

`CCCCn1c(Cc2ccccc2)nnc1SCC(=O)N1CCOCC1` came in with a z-score of -0.257.

`C=C(C)CNC(=S)Nc1cccc2cnccc12`: the z-score was 3.1 (active).

On to `Cc1cc([N+](=O)[O-])c(C(C)(C)C)cc1N`, for which the z-score was 1.32.

On to `Cc1nn(-c2ccccc2)c(Cl)c1/C=N/NC(=O)C1COc2ccccc2O1` (configuration not stated), for which the z-score is -0.169.

In the case of `O=C(O)CCc1ccc(S(=O)(=O)N2CCOCC2)cc1`, the z-score worked out at 0.0366.

On to `CCCN(CCC)CCCOC(=O)c1ccc(Cl)cc1Cl`, for which the z-score was 3.95 (active).

The compound `O=C1c2oc3ccc(Cl)cc3c(=O)c2C(c2ccco2)N1CCN1CCOCC1` (configuration not stated) registered a z-score of 0.841.

`O=C(NC(=S)NCc1ccc(-c2nc3ccccc3s2)cc1)c1ccco1` displayed a z-score of 2.52.

Regarding `FC(F)(F)c1cnc(NNC(=S)Nc2ccccc2Cl)c(Cl)c1`, the z-score was 5.28 (active).

Turning to `COC(=O)Cc1c(C)nc2nc(-c3ccco3)[nH]n2c1=O`, the z-score worked out at 2.68.

Compound `O=C(C1CCN(S(=O)(=O)N2CCOCC2)CC1)N1CCc2ccccc21` returned a z-score of -1.37.

`Fc1ccc2nc(Nc3nc4cc5c(cc4s3)OCCO5)sc2c1` yielded a z-score of -0.101.

In the case of `CCCCN(CC)CCCNC(=O)CS(=O)(=O)Cc1nc(-c2cccc(OC)c2)oc1C`, the z-score is 3.63 (active).

Regarding `CC(C)(C)c1ccc(OCc2ccc(C(=O)N/N=C3\CC4CC=CC34)cc2)cc1` (configuration not stated), the z-score turned out to be -0.0236.

`COC(=O)Cc1c(C)nc2nc(-c3ccc(OC)cc3)[nH]n2c1=O` yielded a z-score of -0.0668.

Compound `CCOc1ccc(Cl)cc1CNCCNCC(C)O` (configuration not stated) came in with a z-score of 2.17.

`N=c1c2c(-c3ccccc3)c(-c3ccccc3)n(Cc3ccco3)c2ncn1CCN1CCOCC1` came in with a z-score of -0.19.

For the compound `Cc1c(C)[n+](=O)c2c(n1[O-])CCC2`, the z-score was 14.6 (active).

`CCOC(=O)C(C)Sc1nnc(Cc2cc(=O)[nH]c(=O)[nH]2)n1-c1ccc(OCC)cc1` (configuration not stated) returned a z-score of 0.465.

For `O=C(/C=C/c1c(Cl)cccc1Cl)N1CCN(c2ncccn2)CC1`, the z-score came out at -0.303.

In turn, `CCOC(=O)C1=C(CSc2nc(-c3ccccc3)ccc2C#N)OC(N)=C(C#N)C1c1ccccc1` (configuration not stated) registered a z-score of 2.03.

`COc1cc(C(=O)Nc2ccc3c(c2)OCCO3)ccc1OC(C)C` gave a z-score of 2.41.

For the compound `CN=C1c2cc3c(Br)c(OC)ccc3n2CCN1C`, the z-score is 0.218.

`CCOc1ccc(N=CC2=C(O)CC(C)(C)CC2=O)cc1`: the z-score is 0.649.

The compound `CCC1=NN(C(=O)c2ccc(C)cc2)C(O)(c2ccc(Br)cc2)C1` (configuration not stated) displayed a z-score of 0.175.

As to `COc1ccc(Cl)cc1C(=O)CSc1nnnn1C1CCCC1`, the z-score was 7.32 (active).

In the case of `CN(C(=O)c1ccccc1Cl)C1CCCCC1`, the z-score is 0.549.

`Cc1ccc2oc(-c3cccc(NC(=O)Cc4cccs4)c3)nc2c1` registered a z-score of 0.0421.

The compound `Cc1nc(C)c(C(=O)Nc2ccccc2-c2ccccc2)o1` registered a z-score of -0.0653.

In turn, `CN(C)C(=O)COc1ccc2cc(-c3ccccc3)c(=O)oc2c1` registered a z-score of 2.32.

Compound `Cc1cccc(C)c1OCC(=O)N/N=C/c1cccn1C` displayed a z-score of -0.372.

Regarding `CC(C)NC(=S)NC(=O)c1ccc(Cl)cc1Cl`, the z-score was 13.8 (active).

In turn, `Fc1c(F)c(F)c(N=Cc2ccc3ncccc3c2)c(F)c1F` displayed a z-score of 0.201.

In turn, `CC(C)(C)n1ncc2c(=O)n(Cc3ccc(Cl)cc3Cl)cnc21` gave a z-score of -1.25.

As to `COC(=O)C1CCN(C(=O)CSc2ccccc2)CC1`, the z-score is -0.196.

Take `CNC(=O)c1[nH]cnc1C(=O)Nc1ccccc1C`: the z-score worked out at 0.825.

Compound `N#CNC(=Nc1cccc(F)c1)SCc1cccc(F)c1` returned a z-score of -0.141.

In turn, `O=C(CSc1ccccc1)Nc1ccc(N2CCOCC2)cc1` displayed a z-score of 0.00596.

Take `COC(=O)c1ccc(NS(=O)(=O)c2ccc(OC)cc2)cc1`: the z-score is 0.37.

The compound `COc1cc(C(=O)Nc2nnc(C)s2)cc(OC)c1OC` registered a z-score of 0.381.

Consider `COc1ccc(C(=O)NC(=S)N2CCN(c3ccc([N+](=O)[O-])cc3)CC2)cc1`, for which the z-score was 0.274.

As to `O=c1[nH]c(/C(Cl)=C/c2cccc(C(F)(F)F)c2)nc2cc(Cl)ccc12`, the z-score was -0.0389.

`Clc1ccc(-c2cc(CSc3cccc(Cl)c3)on2)cc1` showed a z-score of -0.234.
